43 molecules from publication PMC4336329 (PLoS ONE, 2015) can be followed below.

The campaign covered roughly 310,000 compounds. About 14,000 (4.5%) showed an effect of 50% or more. The effect is printed as a negative number. The sample as a whole holds a higher share of strong results than the screen did.
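Further: peak tail current of the secondary pulse compared with the same well before compound.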

In the experiment the target is human ether-à-go-go-related gene (hERG) potassium channel (human, UniProt Q12809). Nature of the experiment: primary screen, population patch clamp on CHO cells stably expressing hERG; higher = less effect of the substance.
Chain of human ether-à-go-go-related gene (hERG) potassium channel (Q12809 whole entry, looked up): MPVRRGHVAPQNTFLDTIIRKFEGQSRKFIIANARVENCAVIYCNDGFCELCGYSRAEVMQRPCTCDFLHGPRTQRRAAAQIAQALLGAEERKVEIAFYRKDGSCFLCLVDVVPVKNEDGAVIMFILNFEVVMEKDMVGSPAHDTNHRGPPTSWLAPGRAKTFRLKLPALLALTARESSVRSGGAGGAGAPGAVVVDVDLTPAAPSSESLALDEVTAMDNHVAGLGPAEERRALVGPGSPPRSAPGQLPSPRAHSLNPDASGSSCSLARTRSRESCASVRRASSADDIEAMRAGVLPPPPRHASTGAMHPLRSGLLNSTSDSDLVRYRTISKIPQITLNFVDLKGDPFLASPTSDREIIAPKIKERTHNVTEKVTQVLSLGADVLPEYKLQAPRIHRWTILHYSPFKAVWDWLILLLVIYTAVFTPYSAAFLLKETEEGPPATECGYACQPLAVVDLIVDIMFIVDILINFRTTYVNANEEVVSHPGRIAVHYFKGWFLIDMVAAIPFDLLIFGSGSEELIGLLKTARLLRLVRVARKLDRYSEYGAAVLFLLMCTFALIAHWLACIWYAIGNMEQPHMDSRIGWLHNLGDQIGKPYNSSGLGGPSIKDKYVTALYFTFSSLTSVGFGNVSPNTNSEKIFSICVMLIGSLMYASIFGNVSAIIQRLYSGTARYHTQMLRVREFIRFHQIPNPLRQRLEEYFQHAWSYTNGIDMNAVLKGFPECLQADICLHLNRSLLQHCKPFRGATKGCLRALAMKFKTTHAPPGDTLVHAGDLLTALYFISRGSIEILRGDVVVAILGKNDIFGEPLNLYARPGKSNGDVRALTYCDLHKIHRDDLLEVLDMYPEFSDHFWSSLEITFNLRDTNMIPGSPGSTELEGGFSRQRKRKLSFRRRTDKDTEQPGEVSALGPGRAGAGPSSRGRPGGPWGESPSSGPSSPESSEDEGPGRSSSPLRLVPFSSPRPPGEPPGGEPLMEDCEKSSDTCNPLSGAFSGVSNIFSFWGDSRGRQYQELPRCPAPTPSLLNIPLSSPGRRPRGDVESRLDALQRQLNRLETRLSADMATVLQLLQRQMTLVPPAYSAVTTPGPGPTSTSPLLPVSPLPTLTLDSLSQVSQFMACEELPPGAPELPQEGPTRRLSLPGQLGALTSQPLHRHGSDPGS
Regarding `CCN(CC)C(=O)COC(=O)c1ccc(O)cc1`, the “hERG current change (%, negative = inhibition) at 10uM” value was 7.43%.

As for `Cc1ccc(NC(=O)COC(=O)COc2cccc3c2OC(C)(C)C3)cc1C`, the “hERG current change (%, negative = inhibition) at 10uM” value stood at -13.9%.

Consider `CCNc1nc(NCC)nc(N/N=C/c2ccc(Br)cc2)n1`, for which the “hERG current change (%, negative = inhibition) at 10uM” value is given as -74.6%.

On to `O=C(NCc1ccccc1)/C(=C/c1ccccc1)NC(=O)c1ccco1`, for which the “hERG current change (%, negative = inhibition) at 10uM” value is on record as -24.6%.

With `O=C(c1ccco1)N1CCN(Cc2nc3ccccc3c(=O)n2-c2ccc(F)cc2)CC1`, the “hERG current change (%, negative = inhibition) at 10uM” value is on record as -18.8%.

With `COc1cc2c(cc1OC)C(COc1ccc(F)cc1)NCC2` (stereo not shown), the “hERG current change (%, negative = inhibition) at 10uM” value is listed as -26.8%.

`O=C1CCCCC/C1=N/Nc1ccc(OCc2ccccc2)cc1`: the “hERG current change (%, negative = inhibition) at 10uM” value was determined as 17.3%.

Regarding `O=C(Nc1ccc(Cl)c(Cl)c1)C1C2C=CC3(O2)C1C(=O)N(CCN1CCCCC1)C3C(=O)NC1CCCCC1` (stereo not shown), the “hERG current change (%, negative = inhibition) at 10uM” value is on record as -60.8%.

As for `Br.CCCc1nnc2n1N=C(c1ccc([N+](=O)[O-])cc1)CS2`, the “hERG current change (%, negative = inhibition) at 10uM” value amounted to -38.6%.

`C=CC(C)(C)O[C@@H]1O[C@H](CO)[C@@H](O)[C@H](O)[C@H]1O`: the “hERG current change (%, negative = inhibition) at 10uM” value came out at 40.6%.

On to `CC1CCN(CC(O)COc2ccc(C(=O)c3ccccc3)cc2)CC1` (stereo not shown), for which the “hERG current change (%, negative = inhibition) at 10uM” value is given as -67.4%.

Consider `CCOCCCNC(=O)CCC(=O)NNc1nc2ccccc2c2nc(-c3ccccc3)nn12`, for which the “hERG current change (%, negative = inhibition) at 10uM” value was -47.5%.

Turning to `CCC1CCC/C1=N\NC(=O)c1ccccc1Cl` (stereo not shown), the “hERG current change (%, negative = inhibition) at 10uM” value came to 19.2%.

On to `CCN(CC)S(=O)(=O)c1ccc2c(c1)nc(SCC(N)=O)n2-c1ccc(OC)cc1`, for which the “hERG current change (%, negative = inhibition) at 10uM” value is -77.7%.

Regarding `c1ccc(COc2ccc(-c3csnn3)cc2)cc1`, the “hERG current change (%, negative = inhibition) at 10uM” value was -3.17%.

On to `COc1cccc(NC(=O)Cn2cc(C(=O)C3CC3)c3ccccc32)c1`, for which the “hERG current change (%, negative = inhibition) at 10uM” value stood at 0.319%.

Take `O=C(CN1CCCN(S(=O)(=O)c2ccc(F)cc2)CC1)Nc1c(Cl)cccc1Cl`: the “hERG current change (%, negative = inhibition) at 10uM” value turned out to be -27.1%.

As to `Cc1ccc(Nc2cc(C)nc3ccc(C)cc23)cc1`, the “hERG current change (%, negative = inhibition) at 10uM” value is listed as -37.9%.

As for `COc1ccc(N2CCN(C(=O)c3ccc(NS(=O)(=O)c4ccc(F)c(F)c4)cc3)CC2)cc1`, the “hERG current change (%, negative = inhibition) at 10uM” value is recorded as -44.3%.

In the case of `COc1ccc(CCNC(=O)C2CCN(S(=O)(=O)N3CCC4(CC3)OCCO4)CC2)cc1OC`, the “hERG current change (%, negative = inhibition) at 10uM” value is recorded as 1.93%.

With `COc1ccc2cc(CCNC(=O)C(C)C)c(=O)[nH]c2c1`, the “hERG current change (%, negative = inhibition) at 10uM” value is listed as 13.4%.

Take `Cc1ccc(Cl)c(OCC(=O)NCc2ccco2)c1`: the “hERG current change (%, negative = inhibition) at 10uM” value stood at 1.03%.

In the case of `CN1CCN(c2ccccc2NC(=O)c2cc3c(s2)-c2ccccc2OC3)CC1`, the “hERG current change (%, negative = inhibition) at 10uM” value is reported as -51.3%.

For `Cc1cccc(NC(=O)c2ccc(C(=O)Nc3cccc(C)c3)nc2)c1`, the “hERG current change (%, negative = inhibition) at 10uM” value is reported as 23.2%.

On to `COCCn1c(SCC(=O)Nc2c(C)n(C)n(-c3ccccc3)c2=O)nc2ccccc2c1=O`, for which the “hERG current change (%, negative = inhibition) at 10uM” value is reported as -19.6%.

Take `C/C=C(\C)C(=O)NCCN1C2=NC[C@H](C)N2C[C@@H]1Cc1ccc(OC)cc1`: the “hERG current change (%, negative = inhibition) at 10uM” value is on record as -4.7%.

For the molecule `Cc1ccc(Nc2nc(CSc3nnnn3-c3ccccc3)cs2)cc1`, the “hERG current change (%, negative = inhibition) at 10uM” value was 14.7%.

With `COCCNc1cc(C)nc2ccccc12.Cl`, the “hERG current change (%, negative = inhibition) at 10uM” value was -10.8%.

On to `COc1ccc(S(=O)(=O)N2CCN(CC(O)COc3ccc(C#N)cc3)CC2)cc1OC` (stereo not shown), for which the “hERG current change (%, negative = inhibition) at 10uM” value is -46.9%.

As for `Cc1cc(S(=O)(=O)NCC(C)C)ccc1OCC(=O)N1CCN(Cc2ccccc2)CC1`, the “hERG current change (%, negative = inhibition) at 10uM” value is -35.2%.

For `CCOC(=O)c1c(CSc2ccccc2)n(C)c2cc(Br)c(O)c(CN(C)C)c12`, the “hERG current change (%, negative = inhibition) at 10uM” value is reported as -68.5%.

As to `COc1cccc(CN2CC(C(=O)NCc3ccc(C)c(F)c3)CCC2=O)c1` (stereo not shown), the “hERG current change (%, negative = inhibition) at 10uM” value amounted to -40.8%.

For `COc1ccc(CN2CCN(CC=C(C)C)C(CCO)C2)cc1Cn1cncn1` (stereo not shown), the “hERG current change (%, negative = inhibition) at 10uM” value stood at -0.719%.

Consider `CC1(C)CC(=O)C=C(Nc2ccc(OCC(F)(F)C(F)F)cc2)C1`, for which the “hERG current change (%, negative = inhibition) at 10uM” value is recorded as -65.7%.

Turning to `CCn1cc(CN2CCc3c([nH]c4ccccc34)C2c2cccc(OC)c2OC)c(C)n1` (stereo not shown), the “hERG current change (%, negative = inhibition) at 10uM” value was 7.99%.

For the molecule `COC(=O)c1ccccc1NC(=O)c1cccs1`, the “hERG current change (%, negative = inhibition) at 10uM” value was 1.38%.

Regarding `Cn1c(=O)[nH]c(=O)c2c1nc(N1CCN(Cc3ccccc3)CC1)n2CCSc1ncccn1`, the “hERG current change (%, negative = inhibition) at 10uM” value was -25.7%.

Regarding `O=C(Nc1ccc(-c2nnc(-c3ccccc3)o2)cc1)C1CCCO1` (stereo not shown), the “hERG current change (%, negative = inhibition) at 10uM” value is listed as -13.3%.

Take `O=S(=O)(/N=C(/Nc1ccc(F)cc1F)c1ccccc1)c1ccc(Br)cc1`: the “hERG current change (%, negative = inhibition) at 10uM” value is on record as 12.3%.

Take `CC1CCN(CC(O)COc2ccc(-c3ccccc3)cc2)CC1.Cl` (stereo not shown): the “hERG current change (%, negative = inhibition) at 10uM” value is recorded as -81%.

For the molecule `Cc1ccccc1Cn1c(-c2ccc(=O)[nH]c2)nc2ccccc21`, the “hERG current change (%, negative = inhibition) at 10uM” value is reported as -11.4%.

As to `c1ccc(-c2nc(N3CCCCCC3)c3ccccc3n2)nc1`, the “hERG current change (%, negative = inhibition) at 10uM” value was -77.5%.

Regarding `CC(=O)c1cc(F)c(N2CCN(C(=O)COc3ccccc3F)CC2)cc1C`, the “hERG current change (%, negative = inhibition) at 10uM” value was determined as -7.84%.
